Laboratory results taken from PubChem BioAssay AID1159580 (chemical genetic matrix, 2015).
Where “and” joins values, the source holds several entries; their conditions need not be identical. Equal values may be shown once. The whole screen tested about 5,500 compounds, of which about 2,000 (36%) were called active. Inconclusive results (about 18%) are left out. No stated cut-off is given here; in the data, active means normalized growth mostly below about 0.91 (no sharp cut-off); inconclusive means no clear call, values can overlap the other calls; inactive means mostly above about 0.92. This is one part of the list.

Assay: chemical genetic growth profiling, strain panel (AID 1159580);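 further: tested at 20 µM; growth read once vehicle control cultures reached saturation at 30 °C; 1 = growth at the plate median or of vehicle wells; lower values mean less growth of the strain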
Settings: growth OD

Measured: normalized growth

COc1ccc2c(c1)c(CC(=O)O)c(C)n2C(=O)c1ccc(Cl)cc1
active: S. cerevisiae deletion strains, locus YLR221C, strain rsa3, hits give low values 0.874 | S. cerevisiae deletion strains, locus YLR320W, strain mms22, hits give low values 0.819 | S. cerevisiae deletion strains, locus YML120C, strain ndi1, hits give low values 0.874 | S. cerevisiae deletion strains, locus YNL322C, strain KRE1 (second series), hits give low values 0.64
inactive: S. cerevisiae deletion strains, locus YJR075W, strain HOC1, hits give low values 1 | S. cerevisiae deletion strains, locus YKL009W, strain mrt4, hits give low values 0.998 | S. cerevisiae deletion strains, locus YKL068W, hits give low values 0.959 | S. cerevisiae deletion strains, locus YKL085W, strain MDH1 (second series), hits give low values 0.955 | S. cerevisiae deletion strains, locus YKL085W, strain MDH1, hits give low values 0.955 | S. cerevisiae deletion strains, locus YKL160W, strain elf1, hits give low values 0.98 | S. cerevisiae deletion strains, locus YKL190W, strain CNB1, hits give low values 1.01 | S. cerevisiae deletion strains, locus YKR001C, strain vps1, hits give low values 0.993 | S. cerevisiae deletion strains, locus YKR026C, strain gcn3, hits give low values 0.983 | S. cerevisiae deletion strains, locus YKR091W, strain srl3, hits give low values 0.984 | S. cerevisiae deletion strains, locus YLL001W, strain dnm1, hits give low values 0.938 | S. cerevisiae deletion strains, locus YLL026W, hits give low values 0.988 | S. cerevisiae deletion strains, locus YLL041C, strain sdh2, hits give low values 0.986 | S. cerevisiae deletion strains, locus YLR027C, strain aat2, hits give low values 0.98 | S. cerevisiae deletion strains, locus YLR039C, strain RIC1, hits give low values 1.17 | S. cerevisiae deletion strains, locus YLR058C, strain SHM2, hits give low values 1.02 | S. cerevisiae deletion strains, locus YLR102C, strain apc9, hits give low values 0.975 | S. cerevisiae deletion strains, locus YLR113W, strain HOG1, hits give low values 0.874 | S. cerevisiae deletion strains, locus YLR258W, strain gsy2, hits give low values 0.978 | S. cerevisiae deletion strains, locus YLR262C, strain YPT6 (second series), hits give low values 0.912 | S. cerevisiae deletion strains, locus YLR262C, strain YPT6, hits give low values 1.03 | S. cerevisiae deletion strains, locus YLR268W, strain sec22, hits give low values 0.993 | S. cerevisiae deletion strains, locus YLR330W, strain CHS5, hits give low values 0.995 | S. cerevisiae deletion strains, locus YLR342W, strain FKS1 (second series), hits give low values 1.01 | S. cerevisiae deletion strains, locus YLR342W, strain FKS1, hits give low values 0.971 | S. cerevisiae deletion strains, locus YLR357W, strain rsc2, hits give low values 0.973 | S. cerevisiae deletion strains, locus YLR370C, strain arc18, hits give low values 0.943 | S. cerevisiae deletion strains, locus YLR371W, strain rom2, hits give low values 0.987 | S. cerevisiae deletion strains, locus YLR384C, strain iki3, hits give low values 0.986 | S. cerevisiae deletion strains, locus YLR418C, strain cdc73, hits give low values 0.966 | S. cerevisiae deletion strains, locus YML016C, strain PPZ1, hits give low values 1.01 | S. cerevisiae deletion strains, locus YML032C, strain rad52, hits give low values 0.999 | S. cerevisiae deletion strains, locus YML124C, strain tub3, hits give low values 0.981 | S. cerevisiae deletion strains, locus YMR058W, strain fet3, hits give low values 0.975 | S. cerevisiae deletion strains, locus YMR078C, strain ctf18, hits give low values 0.973 | S. cerevisiae deletion strains, locus YMR125W, strain sto1, hits give low values 0.975 | S. cerevisiae deletion strains, locus YMR129W, hits give low values 0.987 | S. cerevisiae deletion strains, locus YMR205C, strain PFK2, hits give low values 0.982 | S. cerevisiae deletion strains, locus YMR223W, strain ubp8, hits give low values 0.976 | S. cerevisiae deletion strains, locus YMR231W, strain pep5, hits give low values 0.988 | S. cerevisiae deletion strains, locus YMR263W, strain SAP30, hits give low values 1 and 1.01 | S. cerevisiae deletion strains, locus YMR307W, strain GAS1, hits give low values 1.02 and 1 | S. cerevisiae deletion strains, locus YNL067W, strain RPL9B, hits give low values 1 | S. cerevisiae deletion strains, locus YNL071W, strain lat1, hits give low values 0.986 | S. cerevisiae deletion strains, locus YNL175C, strain NOP13, hits give low values 1 | S. cerevisiae deletion strains, locus YNL183C, strain NPR1, hits give low values 0.931 | S. cerevisiae deletion strains, locus YNL197C, strain WHI3, hits give low values 1 | S. cerevisiae deletion strains, locus YNL209W, strain ssb2, hits give low values 0.953 | S. cerevisiae deletion strains, locus YNL224C, strain SQS1, hits give low values 0.994 | S. cerevisiae deletion strains, locus YNL233W, strain BNI4, hits give low values 1.01 | S. cerevisiae deletion strains, locus YNL248C, strain rpa49, hits give low values 0.958 | S. cerevisiae deletion strains, locus YNL250W, strain rad50, hits give low values 0.947 | S. cerevisiae deletion strains, locus YNL271C, strain bni1, hits give low values 0.955 | S. cerevisiae deletion strains, locus YNL298W, strain CLA4, hits give low values 0.944 | S. cerevisiae deletion strains, locus YNL307C, strain MCK1, hits give low values 0.986 | S. cerevisiae deletion strains, locus YNL322C, strain KRE1, hits give low values 1 | S. cerevisiae deletion strains, locus YNR049C, strain mso1, hits give low values 0.984 | S. cerevisiae deletion strains, locus YNR052C, strain pop2, hits give low values 0.99 | S. cerevisiae deletion strains, locus YOL012C, strain htz1 2.03 | S. cerevisiae deletion strains, locus YOL147C, strain pex11, hits give low values 0.981 | S. cerevisiae deletion strains, locus YOR001W, strain rrp6, hits give low values 0.926 | S. cerevisiae deletion strains, locus YOR061W, strain CKA2, hits give low values 1.01 | S. cerevisiae deletion strains, locus YOR069W, strain VPS5, hits give low values 0.996 | S. cerevisiae deletion strains, locus YOR070C, strain gyp1, hits give low values 0.977 | S. cerevisiae deletion strains, locus YOR080W, strain dia2, hits give low values 0.989 | S. cerevisiae deletion strains, locus YOR083W, strain WHI5 (second series), hits give low values 1.01 | S. cerevisiae deletion strains, locus YOR083W, strain WHI5, hits give low values 0.942 | S. cerevisiae deletion strains, locus YOR106W, strain vam3, hits give low values 0.929 | S. cerevisiae deletion strains, locus YOR136W, strain idh2, hits give low values 1 | S. cerevisiae deletion strains, locus YOR144C, strain elg1, hits give low values 0.992 | S. cerevisiae deletion strains, locus YOR184W, strain ser1, hits give low values 0.988 | S. cerevisiae deletion strains, locus YOR231W, strain MKK1, hits give low values 0.953 | S. cerevisiae deletion strains, locus YOR265W, strain rbl2, hits give low values 0.96 | S. cerevisiae deletion strains, locus YOR270C, strain vph1, hits give low values 0.957 | S. cerevisiae deletion strains, locus YOR290C, strain snf2, hits give low values 0.895 | S. cerevisiae deletion strains, locus YOR316C, strain cot1, hits give low values 0.985 | S. cerevisiae deletion strains, locus YPL051W, strain arl3, hits give low values 0.969 | S. cerevisiae deletion strains, locus YPL078C, strain atp4, hits give low values 0.975 | S. cerevisiae deletion strains, locus YPL106C, strain sse1, hits give low values 1.02 | S. cerevisiae deletion strains, locus YPL240C, strain hsp82, hits give low values 0.978 | S. cerevisiae deletion strains, locus YPL241C, strain CIN2, hits give low values 0.996 | S. cerevisiae deletion strains, locus YPL256C, strain CLN2, hits give low values 0.871 | S. cerevisiae deletion strains, locus YPR119W, strain clb2, hits give low values 0.98 | S. cerevisiae deletion strains, locus YPR141C, strain kar3, hits give low values 0.96 | S. cerevisiae deletion strains, locus YPR163C, strain tif3, hits give low values 0.981 | S. cerevisiae deletion strains, locus YPR167C, strain met16, hits give low values 0.977 | S. cerevisiae deletion strains, strain wtn01, hits give low values 0.985 | S. cerevisiae strains, strain wild type, hits give low values 1
